# Key:
# Details in all cases: concentration: 1 μM, replicates: in singlicate; n = 1
# EPHA7 = tested on: EPHA7
# EPHA8 = tested on: EPHA8
# EPHB1 = tested on: EPHB1
# EPHB2 = tested on: EPHB2
# EPHB3 = tested on: EPHB3
# EPHB4 = tested on: EPHB4
# EPHB6 = tested on: EPHB6
# ERBB2 = tested on: ERBB2
# ERBB3 = tested on: ERBB3
# ERBB4 = tested on: ERBB4
# ERK1 = tested on: T1, ERK1
# T1 construct: gene MAPK3
# ERK2 = tested on: T2, ERK2
# T2 construct: gene MAPK1
# ERK3 = tested on: T3, ERK3
# T3 construct: gene MAPK6
# ERK4 = tested on: T4, ERK4
# T4 construct: gene MAPK4
# ERK5 = tested on: T5, ERK5
# T5 construct: gene MAPK7
# ERK8 = tested on: T6, ERK8
# T6 construct: gene MAPK15
# ERN1 = tested on: ERN1
# FAK = tested on: T7, FAK
# T7 construct: gene PTK2
# FER = tested on: FER
# FES = tested on: FES
# 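Also: KINOMEscan kinase panel screen.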
Compound,%Inh (EPHA7) [%],%Inh (EPHA8) [%],%Inh (EPHB1) [%],%Inh (EPHB2) [%],%Inh (EPHB3) [%],%Inh (EPHB4) [%],%Inh (EPHB6) [%],%Inh (ERBB2) [%],%Inh (ERBB3) [%],%Inh (ERBB4) [%],%Inh (ERK1) [%],%Inh (ERK2) [%],%Inh (ERK3) [%],%Inh (ERK4) [%],%Inh (ERK5) [%],%Inh (ERK8) [%],%Inh (ERN1) [%],%Inh (FAK) [%],%Inh (FER) [%],%Inh (FES) [%]
Cl.NC(=O)c1cccc(Nc2nccc(Nc3ccc(Oc4c(Cl)cccc4Cl)c(Cl)c3)n2)c1 [GW659009],0,6,93.5,0,0,0,32,92.5,93.3,93.9,0,0,0,0,0,10,12,0,0,0
CCn1c(-c2nonc2N)nc2c(C#CC(C)(C)O)nc(OC[C@H](N)c3ccccc3)cc21 [GSK943949],0,0,8,0,0,0,28,12,0,0,0,3,0,0,0,7,4,0,0,0
CC(=O)Nc1nc2cnc(Nc3cc(NC(=O)c4cccc(C5(C#N)CC5)c4Cl)ccc3C)nc2s1,0,55,10,50,10,34,64,14,7,4,0,14,13,0,3,0,28,0,0,12
Cc1ccc(S(=O)(=O)Nc2ccc(Nc3nccc(Nc4cccc5[nH]ncc45)n3)cc2)cc1 [GSK581271],12,30,29,0,3,26,31,14,0,39,0,0,0,5,0,28,0,0,7,0
Cc1ccc(C)c(NC(=O)NC2CCN(c3ccnc(Nc4ccc(F)cc4)n3)C2)c1 (stereo not drawn) [GSK1379720],0,0,0,16,8,6,24,43,11,47,35,0,0,12,0,0,3,0,2,0
FC(F)(F)c1ccc(/C=C/c2cncnc2Nc2ccc3[nH]c(Cc4ccccc4)nc3c2)cc1 [GW709199],0,1,9,7,5,37,0,69,69,72,0,0,0,9,12,21,0,21,0,38
COc1ccc(CNC(=O)NC2CCN(c3ccnc(Nc4ccc(F)cc4)n3)CC2)cc1 [GSK1379788],0,0,1,0,0,7,38,34,10,25,0,0,0,0,0,0,0,0,17,0
Cc1ccc(C(=O)Nc2ccc(Nc3ccnc4cc(-c5nccs5)ccc34)cc2O)cc1.Cl [GW494702],0,0,11,21,20,12,50,42,21,10,0,0,0,0,0,11,0,0,34,24
COc1cccc(C2=C(Nc3ccc(Cl)c(C(=O)O)c3)C(=O)NC2=O)c1 [SB-390769],0,15,0,23,10,10,100,28,5,0,10,0,0,19,0,0,100,0,7,0
COc1cc(Nc2nccc(N3CCC(NC(=O)Nc4cccc(C(C)=O)c4)C3)n2)cc(OC)c1OC (stereo not drawn) [GSK1379753],11,16,18,0,13,6,88,2,0,19,0,0,9,15,0,0,5,0,22,0
Cn1cc(-c2ccc3c(c2)CCN3C(=O)Cc2cccc(Cl)c2)c2c(N)ncnc21 [GSK2606590],13,34,15,0,9,8,86,5,0,0,0,10,0,11,0,0,0,0,35,0
C[C@@H](Oc1cc(-n2cnc3cc(-c4ccnc(NCCS(C)(=O)=O)c4)ccc32)sc1C(N)=O)c1ccccc1Cl [GSK907232],6,23,19,0,10,3,60,0,0,0,0,0,0,19,0,76,0,0,21,0
CN(c1ccc(NC(=O)Nc2cc(C(F)(F)F)ccc2F)cc1)c1ccnc(Nc2ccc(S(N)(=O)=O)cc2)n1 [GW809893],97.9,99.9,97.5,95.7,50,95,98.8,0,35,0,0,0,0,0,79,98.6,5,98.8,84,72
Cc1ccc(C(=O)N2CC[C@@H](O)C2)cc1-n1c(C)cc(OCc2ccc(F)cc2F)c(Br)c1=O,0,85,84,8,0,0,92,36,0,35,0,0,0,9,0,0,0,0,1,0
CN1CCN(CCCNc2nccc(-c3c(-c4ccc(F)cc4)nn4cc(C(F)(F)F)ccc34)n2)CC1 [GW621581],0,15,13,0,0,9,26,0,0,0,0,0,0,5,0,31,0,0,0,0
O=C(O)C(F)(F)F.O=C(O)C(F)(F)F.O=c1[nH]ccc2nc(N[C@@H]3CCCNC3)nc(Nc3ccc(S(=O)(=O)N4CCOCC4)cc3)c12 [GSK2177277],58,39,31,0,15,21,30,2,45,12,59,72,100,100,58,99.2,60,86,95.4,68
COc1ccc(Nc2nccc(NCCNC(=O)c3cc4ccccc4s3)n2)cc1 [GSK1379896],0,3,16,0,5,0,0,4,0,0,0,0,0,0,0,0,0,11,12,0
O=C(Nc1cccc(-c2nn3ccccc3c2-c2ccnc(Nc3cccc(F)c3)n2)c1)c1c(F)ccc(F)c1Cl [GSK357952],11,19,6,0,4,8,48,82,0,76,0,0,0,0,0,20,17,0,45,6
Cc1occc1-c1ncc(OC[C@@H](N)Cc2c[nH]c3ccccc23)cc1-c1ccc2[nH]nc(C)c2c1.O=C(O)C(F)(F)F [GSK682037],6,39,10,0,17,14,0,81,0,47,94.1,82,5,15,0,0,6,40,76,47
CC(=O)N1CCN(c2ccc(Nc3nccc(-c4sc(C(C)C)nc4-c4cccc(NS(=O)(=O)c5cccc(Cl)c5)c4)n3)cn2)CC1 [GSK1660437],0,29,21,0,0,0,97.7,82,92,40,0,98.8,0,0,0,66,44,3,35,0

Compound,%Inh (EPHA7) [%],%Inh (EPHA8) [%],%Inh (EPHB1) [%],%Inh (EPHB2) [%],%Inh (EPHB3) [%],%Inh (EPHB4) [%],%Inh (EPHB6) [%],%Inh (ERBB2) [%],%Inh (ERBB3) [%],%Inh (ERBB4) [%],%Inh (ERK1) [%],%Inh (ERK2) [%],%Inh (ERK3) [%],%Inh (ERK4) [%],%Inh (ERK5) [%],%Inh (ERK8) [%],%Inh (ERN1) [%],%Inh (FAK) [%],%Inh (FER) [%],%Inh (FES) [%]
Clc1ccc(-c2nn3ncccc3c2-c2ccnc(Nc3ccc4c(c3)OCCO4)n2)cc1 [GW829116],35,3,18,13,7,0,65,32,8,84,0,12,3,0,0,1,0,0,0,0
Cn1cc(-c2ccc3c(c2)CCN3C(=O)Cc2cccc(F)c2)c2c(N)ncnc21 [GSK2603358],7,11,0,0,13,16,98.7,40,0,12,0,6,0,26,2,0,3,0,35,0
NCCCC(NC(=O)c1cc(Br)c(-c2ccnc3[nH]ccc23)s1)c1ccccc1.O=C(O)C(F)(F)F.O=C(O)C(F)(F)F (stereo not drawn) [GSK1287544],8,7,30,0,0,15,0,0,0,15,12,22,0,0,0,43,22,0,0,1
c1ccc(Oc2ccc(Nc3ccnc4cc(-c5ccc(CNCCN6CCOCC6)o5)ccc34)cc2)nc1 [GW567145],0,7,0,5,0,0,98,44,98.4,7,0,0,0,0,0,0,26,0,0,5
Cl.c1ccc(-c2ccc3c(Nc4ccc5[nH]ccc5c4)ccnc3c2)nc1 [GW440138],3,25,11,0,1,5,79,63,50,44,8,0,0,6,0,0,0,0,0,0
O=C(Nc1cccc(-c2nn3ccccc3c2-c2ccnc(Nc3cccc(C(F)(F)F)c3)n2)c1)c1c(F)cccc1F [GSK292658],0,0,2,0,5,0,25,80,0,90,0,0,0,0,0,9,0,0,3,0
CN1CCN(Cc2cccc(-c3ccc4c(Nc5ccc(Oc6ccccc6)cc5)ccnc4c3)c2)CC1 [GW578342],0,0,25,16,7,10,87,62,99.1,55,4,0,0,9,0,0,11,0,4,4
Nc1ncc(-c2ccc3nccc(-c4ccncc4)c3c2)cc1S(=O)(=O)N1CCOCC1 [GSK1627798],4,15,1,0,3,3,36,0,0,0,0,0,0,10,0,45,0,2,11,0
COc1cc(Nc2nccc(-c3c(-c4cccc(NC(=O)c5c(F)cccc5F)c4)nn4ncccc34)n2)cc(OC)c1OC [GSK327238],9,56,35,93,0,15,97.4,98.6,96,99.4,6,15,3,29,68,0,30,38,77,50
COc1cc(Nc2nccc(-c3c(-c4cccc(NC(=O)c5c(F)cccc5F)c4)nn4ccccc34)n2)cc(OC)c1OC [GSK323521],15,20,14,9,1,8,71,6,0,12,25,36,0,3,0,24,2,0,14,0
Cc1cccc(NC(=O)Nc2ccc(Oc3ncnc4ccn(C)c34)cc2)c1,18,0,6,0,21,0,91,49,0,12,0,20,0,0,0,12,0,5,0,0
O=C(Nc1cccc(-c2nn3ncccc3c2-c2ccnc(Nc3ccccc3)n2)c1)c1c(F)cccc1F [GSK198271],5,19,18,11,1,6,63,95.2,80,100,0,6,0,20,4,0,32,0,45,6
CC(C)c1nc(-c2cccc(NS(=O)(=O)c3c(F)cccc3F)c2F)c(-c2ccnc(Nc3ccc(N4CCOCC4)nc3)n2)s1 [GSK2008607],0,99.4,40,0,0,0,99,92.1,97.7,97.7,0,0,9,42,2,93.5,65,32,71,23
CCn1c(-c2nonc2N)nc2c(C#CC(C)(C)O)ncc(OCCCCN)c21.O=C(O)C(F)(F)F.O=C(O)C(F)(F)F [GSK507274],0,3,0,0,27,29,6,5,0,41,0,1,6,8,0,10,0,0,0,9
Nc1ncnc2c1nc(-c1ccccc1)n2-c1ccccc1 [SKF-97293],0,7,15,0,29,10,16,14,43,0,12,10,0,0,6,13,35,14,8,30
COc1cccc(-c2ccc3c(NC(=O)C4CC4)n[nH]c3n2)c1 [SB-710903],16,30,0,24,24,16,48,51,0,36,0,0,0,8,0,11,0,0,0,0
COc1ccc(Nc2nccc(N3CCC(NC(=O)Nc4cccc(OC)c4)C3)n2)cc1 (stereo not drawn) [GSK1379742],6,11,9,0,12,0,9,34,4,0,0,0,9,0,0,36,0,0,26,9
Cl.Cl.NCC(C(=O)Nc1cc(Br)c(-c2ccnc3[nH]ccc23)s1)c1ccccc1 (stereo not drawn) [GSK1269851],0,13,0,0,27,42,1,5,0,52,6,0,0,6,0,74,18,0,18,38
CCCCc1nn2ncccc2c1-c1ccnc(Nc2ccc(N3CCN(C)CC3)cc2)n1 [GW684941],0,73,65,26,18,62,97.7,69,72,66,0,0,46,0,0,63,0,0,47,14
